Drawing on PubChem BioAssay AID493087 (The Scripps Research Institute Molecular Screening Center, 2011), this text covers activation for 79 compounds.

In all, about 340,000 compounds went through this assay and about 240 (0.071%) were called active.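 How the source made its calls: active means activation above the mean of all tested compounds plus 3 SD, set per screening campaign (cut at about 17% in these data); inactive means the rest.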 What follows is part of a selection rich in actives, with near analogues and random picks from the rest.

The target of the assay is Insulin-degrading enzyme (Homo sapiens) (UniProt P14735). As to the kind of experiment: enhanced cellular IDE Abeta cleavage – fluorescence polarization, HEK cells, FAbeta-B substrate, primary screen (AID 493087). To be noted: at 5.96 µM, active compounds read high, 0% vehicle, 100% cell-free pure enzyme wells. For orientation: In fluorescence polarisation assays a small probe gives low polarisation when free and higher when bound to something large.
Insulin-degrading enzyme (Homo sapiens), sequence (P14735 whole entry, looked up): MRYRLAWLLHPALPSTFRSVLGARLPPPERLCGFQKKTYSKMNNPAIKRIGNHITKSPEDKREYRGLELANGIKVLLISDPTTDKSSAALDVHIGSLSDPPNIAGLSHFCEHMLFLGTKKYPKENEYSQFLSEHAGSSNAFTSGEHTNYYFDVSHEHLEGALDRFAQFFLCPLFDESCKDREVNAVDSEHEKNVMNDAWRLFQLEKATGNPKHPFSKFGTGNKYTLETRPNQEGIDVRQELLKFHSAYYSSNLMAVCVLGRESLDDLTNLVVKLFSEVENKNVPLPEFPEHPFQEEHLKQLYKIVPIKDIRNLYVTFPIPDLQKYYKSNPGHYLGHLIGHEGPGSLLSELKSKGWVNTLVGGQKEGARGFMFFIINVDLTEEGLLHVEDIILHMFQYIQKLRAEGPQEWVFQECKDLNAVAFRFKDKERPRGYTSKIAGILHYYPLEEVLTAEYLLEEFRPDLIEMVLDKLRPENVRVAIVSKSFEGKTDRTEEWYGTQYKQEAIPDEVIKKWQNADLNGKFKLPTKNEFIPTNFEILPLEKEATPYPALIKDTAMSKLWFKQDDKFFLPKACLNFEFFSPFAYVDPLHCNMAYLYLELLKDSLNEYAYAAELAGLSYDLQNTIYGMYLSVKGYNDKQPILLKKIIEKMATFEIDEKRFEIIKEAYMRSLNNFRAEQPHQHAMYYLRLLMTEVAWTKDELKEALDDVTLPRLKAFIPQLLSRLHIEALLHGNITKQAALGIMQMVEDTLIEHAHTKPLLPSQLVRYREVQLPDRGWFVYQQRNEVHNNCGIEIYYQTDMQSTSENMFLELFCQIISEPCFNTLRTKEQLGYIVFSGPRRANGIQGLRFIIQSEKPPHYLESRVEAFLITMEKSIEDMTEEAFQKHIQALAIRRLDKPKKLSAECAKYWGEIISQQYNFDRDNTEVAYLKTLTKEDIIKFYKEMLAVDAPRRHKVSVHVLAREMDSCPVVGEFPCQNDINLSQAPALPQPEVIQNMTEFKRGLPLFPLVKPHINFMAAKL
In the case of `Cc1ccc(-c2nc(COC(=O)c3c(C)noc3C)cs2)cc1`, the activation was -2.15% (inactive). The value for `COc1ccccc1/C=C/C1=NC(=C\N(C)C)/C(=O)O1` was -5.01% (inactive). As for `Cc1cccc(N2CCN(C(=O)c3cc4c(=O)[nH]c5ccccc5c4n3C)CC2)c1C`, the figure is 0.68% (inactive).

On to `CCC(=O)Nc1cccc(C2=NOC3(C2)C[C@@H](C(N)=O)N(C(=O)c2cc([N+](=O)[O-])cc([N+](=O)[O-])c2C)C3)c1` (some centres undefined), for which the activation is 5.78% (inactive). As for `CC(C#N)(NC(=O)CN1CCN(S(=O)(=O)c2cc(C(F)(F)F)ccc2Cl)CC1)C1CC1` (centres undefined), the figure is 5.5% (inactive); as for `CC(C)C(NC(=O)c1c(F)cccc1F)C(=O)NNC(=O)c1ccccc1` (centres undefined), 5.51% (inactive). As for `C=CCNC(=S)/N=c1/ccccn1Cc1ccccc1`, the figure is 4.17% (inactive); as for `C=CCn1c(=O)c(C(=O)NCc2ccc3c(c2)OCO3)c(O)c2ccccc21`, 3.17% (inactive). The value for `CC1CC(C)CN(CCCNC(=O)c2csc3c2CCCCC3)C1` (centres undefined) was 0.64% (inactive); that for `S=C1Nc2cc(Cl)ccc2Sc2ccccc21` was 0.11% (inactive). With `O=C1c2ccccc2C(=O)N1CCC(c1ccccc1)c1ccco1` (centres undefined), the activation was 7.64% (inactive). As for `CCn1c(=O)cc(SCC(=O)NCc2ccc3c(c2)OCO3)c2ccccc21`, the activation is 2.55% (inactive). In the case of `COc1ccc(N2CCN(C(=O)c3ccc(N4CCCCS4(=O)=O)cc3)CC2)cc1`, the activation was 1.3% (inactive).

Take `C#CCOCCOCCOCCNc1nc(N2CCN(C(=O)CCCCCCCCCCNC(=O)[C@H]([C@@H](C)CC)n3cc(CCCCN=C(N)N)nn3)CC2)nc(N2CCN(C(=O)CCCCCCCCCCNC(=O)[C@H](CO)n3cc(CCCSC)nn3)CC2)n1`: the activation was 58% (active). The value for `O=C(CSc1nc2nccnc2c(=O)n1Cc1cccs1)Nc1ccccc1F` was -1.39% (inactive); that for `O=C(COC(=O)c1ccncc1)Nc1ccc2c(c1)OCO2` was 3.58% (inactive); that for `CCCC[C@@H]1CN=C(N)N1CCc1cc(C(F)(F)F)cc(C(F)(F)F)c1` was 5.76% (inactive). As for `Cc1noc(C)c1CSCC(=O)Nc1ccc(Br)cc1Cl`, the figure is 2.79% (inactive); as for `Cc1cccc(NC(=O)CSc2nnc(CCNC(=O)OC(C)(C)C)o2)c1C`, -0.87% (inactive); as for `CCCCCCCCCCOC(=O)Cn1c(COc2ccc(C)cc2)[n+](C)c2ccccc21`, 21.7% (active). Turning to `Cc1ccc(COc2ccc(C(=O)NN)cc2)cc1`, the activation was -2.7% (inactive). Regarding `Cc1cccc(NC(=O)c2cccc(C(=O)Nc3cccc(C)c3C)n2)c1C`, the activation was -1.85% (inactive). In the case of `COc1cccc2sc(N(CCCN(C)C)C(=O)CCS(=O)(=O)c3ccccc3)nc12`, the activation is 5.71% (inactive). As to `O=C1CC(c2ccccc2)C(=O)N2C(=O)CC(c3ccccc3)C(=O)N12` (centres undefined), the activation was 3.82% (inactive). The value for `CC1CCN(C(=O)C2CCN(S(=O)(=O)N3CCC4(CC3)OCCO4)CC2)CC1` was 0.48% (inactive). As for `Cc1c(CN2CCC(CO)(CCOc3ccccc3)CC2)[nH]c2ccc(Cl)cc12`, the figure is 24.6% (active). The value for `Oc1ccc(C2Nc3cccc4cccc(c34)N2)cc1` was 19.4% (active); that for `COc1ccc(-c2csc3ncnc(Oc4ccc5c(C)cc(=O)oc5c4)c23)cc1` was -0.97% (inactive).

In the case of `CCOC(=O)c1cccc(NC(=O)CN2C(=O)C3CC=CCC3C2=O)c1` (centres undefined), the activation is 1.23% (inactive). Consider `Cn1nccc1C(=O)N1CCCC(C(=O)c2ccc(Oc3ccccc3)cc2)C1` (centres undefined), for which the activation is -8.2% (inactive). With `CCOC(=O)N1CCN(Cc2nc3ccc([N+](=O)[O-])cc3c(=O)n2-c2cccc(OC)c2)CC1`, the activation is 1.47% (inactive). As for `CCOC(=O)/C=C/CN(C(=O)OC(C)(C)C)S(=O)(=O)N1CC=CC1`, the figure is 34.8% (active); as for `CCCN(CC(=O)Nc1ccc(C(N)=O)cc1)CC(=O)Nc1ccccc1C`, 0.5% (inactive); as for `COc1cc(Cl)cc(C2NC(=O)NC(C)=C2C(=O)NCc2ccccc2)c1O` (centres undefined), -1.41% (inactive). As for `Cc1cc(=O)oc(C)c1C(=O)NCCN(C)Cc1ccccc1`, the activation is -4.58% (inactive). The value for `O=C(Nc1ccccc1C(=O)N1CCCCC1)c1ccco1` was 7.42% (inactive); that for `CCOC(=O)C1(C(F)(F)F)N=C(N(C)C)OC(N(C)C)=N1` was 8.14% (inactive). Turning to `OC(COc1ccccc1)CN1CCN(c2cccc(Cl)c2)CC1` (centres undefined), the activation was 5.12% (inactive). The value for `NC(=O)c1ccc(NC(=O)COC(=O)c2c3c(nc4ccccc24)/C(=C\c2ccc4c(c2)OCO4)CCC3)cc1` was 39.3% (active); that for `C#CCOCCOCCOCCNc1nc(N2CCN(C(=O)Cn3cc(CCO)nn3)CC2)nc(N2CCN(C(=O)[C@H](CCCCN)n3cc(CCCC)nn3)CC2)n1` was 2.74% (inactive). For the compound `Cc1cc(C)cc(NC(=O)NC2CCCCCCC2)c1`, the activation is 0.99% (inactive). Turning to `Cn1c(=O)n(C)c2cc(S(=O)(=O)Nc3ccc(F)cc3)ccc21`, the activation is 4.63% (inactive). For the compound `C#CCOCCOCCOCCNc1nc(N2CCN(C(=O)[C@H](CCCCN)n3cc(CCC(=O)O)nn3)CC2)nc(N2CCN(C(=O)[C@H](CCCCN)n3cc(CC(C)O)nn3)CC2)n1` (some centres undefined), the activation is -4.23% (inactive). `Cc1noc(C)c1NC(=O)Nc1cccc2c1O[C@H](CN(C)S(=O)(=O)c1c(C)noc1C)[C@@H](C)CN([C@H](C)CO)C2=O`: the activation was -2.65% (inactive). As for `Cc1ccc(CNC(=O)C2CCN(S(=O)(=O)c3ccc4nc5c(c(C(=O)O)c4c3)CC(C)CC5)CC2)cc1` (centres undefined), the figure is -1.27% (inactive); as for `Cn1c2ccccc2c2cc(/C=C(\NC(=O)c3ccccc3)C(=O)NCC(=O)O)ccc21`, -43.6% (inactive); as for `CC1=C/C(=N\OS(=O)(=O)c2ccccc2)C=CC1=O`, -10.8% (inactive).

Take `COc1ccc(S(=O)(=O)N2CCN(c3cnccn3)CC2)cc1`: the activation is 0.13% (inactive). As for `Cc1ccc(S(=O)(=O)N(C)CC(=O)NCC(c2ccc(F)cc2)N2CCOCC2)cc1` (centres undefined), the figure is 1.51% (inactive). The value for `CCn1c(=O)c([N+](=O)[O-])c(NCc2ccc3c(c2)OCO3)c2ccccc21` was 23.5% (active). As for `O=c1c([N+](=O)[O-])cccn1Cc1ccc(F)cc1Cl`, the figure is -1.28% (inactive); as for `COc1ccc(C(=O)CN2C(=O)NC(C)(c3ccc(C)cc3)C2=O)cc1OC` (centres undefined), -1.44% (inactive). For `COC(=O)COc1ccc2c(=O)c(Oc3ccccc3Br)coc2c1`, the activation was 1.55% (inactive). The value for `CCN1CCN(C2CCCCC2NS(=O)(=O)c2ccc(Cl)cc2)CC1` (centres undefined) was 5.06% (inactive); that for `CC(=O)N1CCCc2cc(S(=O)(=O)N3CCCC(C(=O)N4CCN(c5cccc(Cl)c5)CC4)C3)ccc21` (centres undefined) was 1.25% (inactive). As for `COC(=O)c1sc2[nH]c(=S)n(N)c(=O)c2c1C`, the figure is 3.84% (inactive); as for `Cc1cccc(C(=O)NC(=S)N2CCN(c3ccc([N+](=O)[O-])cc3)CC2)c1`, 7.97% (inactive); as for `COc1ccc(C2C(C#N)=C(N)Oc3n[nH]c(C)c32)cc1CN1CCN(c2ccc(F)cc2)CC1` (centres undefined), -3.14% (inactive). Consider `Fc1cccc(CSc2nnc3ccc(-c4ccncc4)nn23)c1`, for which the activation is 11% (inactive).

As for `COCCNC(=O)COc1ccccc1C`, the activation was 3.83% (inactive). With `COC(=O)[C@]1(S(=O)(=O)c2ccccc2)C[C@@H]2ON=C(c3ccc(OC)cc3)[C@@H]2C1`, the activation was -5.33% (inactive). For the compound `COc1ccc(-n2ncc3c2CC(C)(C)CC3NC(=O)CCc2c(C)nn(C)c2C)cc1` (centres undefined), the activation was 5.01% (inactive). As for `COCCN(C(=S)Nc1cccc(Cl)c1C)C(C)c1ccco1` (centres undefined), the figure is 1.29% (inactive). The value for `COc1ccc(-c2oc3ncn(Cc4ccco4)c(=N)c3c2-c2ccc(OC)cc2)cc1` was 5.41% (inactive); that for `Cc1cccc2c1cnn2C(=O)CCC(=O)NC1CCCCC1` was 0.37% (inactive); that for `CCCC(C)C(=O)OCC(=O)Nc1c(Br)cc(C)cc1Br` (centres undefined) was 4.33% (inactive). `O=C(Nc1nn(Cc2ccccc2F)cc1Br)c1cccs1`: the activation is 2.02% (inactive). The value for `C#CCOCCOCCOCCNc1nc(N2CCOCC2)nc(N2CCN(C(=O)[C@H](Cc3ccc(O)cc3)n3cc(CCO)nn3)CC2)n1` was -1.07% (inactive); that for `CCOC(=O)C1(CCOc2ccccc2)CCN(Cc2cc(OC)c(O)cc2Cl)CC1` was 2.9% (inactive); that for `C=CCOC(=O)C1=C[C@H](c2ccc(Br)cc2)C[C@H](OCCCCO)O1` was -1.17% (inactive).

Consider `COc1ccccc1CC(NC(C)=O)C(=O)NC1CCN(C(=O)Nc2ccccc2Cl)CC1` (centres undefined), for which the activation was 3.56% (inactive).

`COc1ccc2c(c1)c(=Cc1ccc(N(C)C)cc1)c1cc(-c3ccccc3)[n+](C)n12`: the activation is -19.1% (inactive). As for `CC(C)(C)c1nnc2sc(SCC(O)=C(C#N)c3nc4ccccc4[nH]3)nn2c1=O`, the figure is -2.57% (inactive). As for `CC1=C(C)CC(C(=O)NNC(=O)c2csc3c2CCC(C(C)(C)C)C3)C(C(=O)O)C1` (centres undefined), the figure is 4.06% (inactive); as for `O=C1/C(=C\c2ccc(O)cc2)CCC1CNc1ccc(Cl)cc1` (centres undefined), -1.61% (inactive); as for `O=C(CSc1ncnc2sccc12)NC1CCS(=O)(=O)C1` (centres undefined), 6.28% (inactive). As for `N#Cc1cccc(CN2CCC(=O)N([C@H](CO)c3ccccc3)CC2)c1`, the figure is 2.37% (inactive); as for `CCOC(=O)C1CCCN(S(=O)(=O)c2ccc3c(c2)C(C)(C)C(=O)N3C)C1` (centres undefined), 4.3% (inactive); as for `CC(=O)N1c2ccc(S(=O)(=O)N3CCCC(C(=O)Nc4cccc(F)c4)C3)cc2CC1C` (centres undefined), 5.74% (inactive).
